Glioma ERSR ind: induces the endoplasmic reticulum stress response in human glioma cells; AID 602332; Potency, µM, for the others: at the highest dose activation, most hits filed as activators; 0.02% of 420,000 active; U87-MG GRP78 promoter luciferase reporter, 16 h; further: series mostly up to about 76 µM; % of control where 0% means no effect; nearly all actives have a fitted effect of over 35% in size
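ERSR induction read as luciferase luminescence (Bright-Glo, 10 min at room temperature) in stably transfected human U87-MG glioma cells exposed to compounds for 16 h, using GRP78 as sensor.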
ALOX12 inh: blocks human arachidonate 12S-lipoxygenase; P18054; purified 12hLO, xylenol orange hydroperoxide absorbance; Potency, µM (doses to about 108 µM), for inactives: at the top dose activity change, negative = inhibition, usual class: inhibitors; 1.1% of 580,000 active; further: on the % scale 0 is the no-effect control and ±100 the full control effect
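Purified human 12hLO at 150 nM in 25 mM Hepes, 0.01% Triton X-100, pH 7.0, preincubated 15 min at room temperature with compound. Reaction started with 40 uM arachidonic acid, 30 min at room temperature. Hydroperoxide measured by Fe-xylenol orange, 573/405 nm absorbance ratio.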
VDR inh: inhibitors of human vitamin D receptor; P11473; VDR-SRC2-3 peptide fluorescence polarization, 2 h; Potency, µM, inactives show max response, negative = inhibition, usual class: inhibitors; 0.93% of 400,000 active; AID 504847; further: on the % scale 0 is the no-effect control and ±100 the full control effect
Target sequence (P11473 whole entry, looked up): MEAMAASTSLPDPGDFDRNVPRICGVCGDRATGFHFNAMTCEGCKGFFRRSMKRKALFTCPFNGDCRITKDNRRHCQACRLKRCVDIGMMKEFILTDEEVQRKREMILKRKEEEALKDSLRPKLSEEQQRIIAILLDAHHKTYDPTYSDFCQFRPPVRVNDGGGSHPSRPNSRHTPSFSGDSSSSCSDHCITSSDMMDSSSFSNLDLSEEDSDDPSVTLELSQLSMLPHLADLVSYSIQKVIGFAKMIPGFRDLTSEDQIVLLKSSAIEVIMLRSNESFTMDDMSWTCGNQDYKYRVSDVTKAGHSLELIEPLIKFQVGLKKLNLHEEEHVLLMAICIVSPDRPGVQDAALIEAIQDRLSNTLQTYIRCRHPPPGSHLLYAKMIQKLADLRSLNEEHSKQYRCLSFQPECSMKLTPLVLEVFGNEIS
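VDR–SRC2-3 interaction, FP format. Cmpds 23 nl via pintool, brief spin, 2 h ambient incubation.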
G9a inh: inhibitors of human histone lysine methyltransferase G9a; Potency, µM (highest dose often 102 µM), for inactives: top-dose activity, negative = inhibition, actives largely listed as inhibitors; Q96KQ7; 8.8% of 350,000 active; G9a H3K9 monomethylation, AlphaScreen, 2 h; AID 504332; further: on the % scale 0 is the no-effect control and ±100 the full control effect; nearly all actives have a fitted effect of over 75% in size
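Using a bead-based AlphaScreen, monomethylated H3K9 product from 2 h room-temperature reactions (G9a 20 nM, peptide 500 nM, SAM 20 uM) was detected with 0.5 ug/mL rabbit anti-H3K9me1 antibody.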
Sfp inh: inhibitors of Bacillus subtilis Sfp phosphopantetheinyl transferase. AID 1490. Q9F4F7. Potency, µM, for inactives: largest response in the series, negative = inhibition, usual class: inhibitors. Biochemical Sfp PPTase activity, qHTS. 3.5% of 310,000 active;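 further: the enzyme is Sfp with the accession as filed and its product quenches rhodamine fluorescence; 0% = enzyme reaction without inhibitor and -100% = no enzyme wells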
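Fluorescence-quenching assay: 15 nM Sfp-PPTase preincubated 15 min at room temperature with compound, then 5 uM rhodamine-CoA and 12.5 uM BHQ-2-labelled YbbR peptide added. Fluorescence (ex 525/em 598 nm) read at start and after 30 min; difference gives rate.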
Active calls of the source: *; [ ] = remark or other dose. Many of the other results were omitted from the sample, so hits are more common in it than they were. The call rests on the fitted dose curve; in most records, active means well fitted curve in the direction sought with a large enough effect; inconclusive means small, poorly fitted or top-dose-only effect, or another doubt; inactive means no such curve, though single readings can be large; an effect the other way counts as inactive or inconclusive. Potency means the concentration at half of the fitted maximal effect.

For C/C(=N\NC(=S)Nc1c(C)cccc1C)c1ccc(OC(F)F)cc1 the results were Glioma ERSR ind -7%, ALOX12 inh 35µM*, VDR inh inconclusive, G9a inh 8.9µM* and Sfp inh -25%.
For COc1ccc(CN(C(=O)c2ccco2)c2ccc(CC(=O)NCc3ccc(F)cc3)cc2)cc1 the results were ALOX12 inh 37%.
`Cn1ccc(NC(=O)CCc2ncc(-c3ccccc3)o2)n1` gave ALOX12 inh -29%.
Screening CCOc1cccc2sc(N(CCN(C)C)C(=O)c3cc4ccccc4cc3OC)nc12 returned Glioma ERSR ind -12%, ALOX12 inh inconclusive, VDR inh 13%, G9a inh 40µM* and Sfp inh inconclusive.
`CCCN(Cc1ccc(C)cc1)C(=O)CSc1nnc(COc2ccccc2Cl)n1C` gave ALOX12 inh -29%.
Screening COc1ccc(NC(=O)Cn2ccc3ccc(Cl)cc32)c(OC)c1 returned ALOX12 inh -29%.
For CCOC(=O)N1CCN(C(=O)c2ccc3c(c2)N(Cc2ccc(F)cc2)CCS3)CC1 the results were Glioma ERSR ind -3%, ALOX12 inh 17%, VDR inh inconclusive, G9a inh 1% and Sfp inh -5%.
For Cc1cc2ccccc2n1CCNC(=O)c1ccccc1 the results were Glioma ERSR ind -8%, ALOX12 inh -8%, VDR inh 20%, G9a inh inconclusive and Sfp inh 50µM*.
For O=C(NCc1ccccc1Cl)C1CCN(c2ncnc3nc[nH]c23)CC1 the results were ALOX12 inh -11%.
CCOCCCn1c(=O)c2ccccc2n2c(=S)[nH]nc12 was read as Glioma ERSR ind -3%, ALOX12 inh 4µM*, VDR inh -11%, G9a inh 10µM* and Sfp inh -19%.
For O=C(O/N=C1\CCCCC1c1ccc([N+](=O)[O-])cc1[N+](=O)[O-])c1c(F)cccc1F (stereo not given) the results were Glioma ERSR ind -2%, ALOX12 inh -13%, VDR inh -5%, G9a inh 40µM* and Sfp inh inconclusive.
COCCC(=O)N1CC(Oc2ccc(-c3noc(-c4ccccc4)n3)cc2)C1 was read as ALOX12 inh -17%.
Screening CC(=O)Nc1sc(N/N=C/c2ccccc2)nc1-c1ccc(C)cc1 returned Glioma ERSR ind 3%, ALOX12 inh -17%, VDR inh inconclusive, G9a inh 16µM* and Sfp inh -4%.
`COC(=O)c1ccc(NC(=O)c2c(NCc3cccc(F)c3)sc3c2CCCC3)cc1` gave Glioma ERSR ind 2%, ALOX12 inh inconclusive, VDR inh -12% and G9a inh inconclusive.
`O=C(NCC1CC1)c1onc(CSc2nc3ccccc3[nH]2)c1C(=O)NCC1CC1` gave Glioma ERSR ind -5%, ALOX12 inh -3%, VDR inh -26% and Sfp inh 6%.
`CN(C(=O)c1ccno1)c1nnc(-c2cnccn2)s1` gave Glioma ERSR ind -1%, ALOX12 inh -2%, VDR inh 11%, G9a inh -47% and Sfp inh 50µM*.
O=C(Nc1cccc(NC(=O)c2cncc(Br)c2)c1)c1cncc(Br)c1 was read as Glioma ERSR ind -2%, ALOX12 inh 0%, VDR inh -3%, G9a inh 45µM* and Sfp inh -12%.
C=CCn1c(=O)c2ccccc2n2c(SCC(=O)c3ccccc3)nnc12 was read as Glioma ERSR ind 0%, ALOX12 inh 0%, VDR inh -29%, G9a inh 22µM* and Sfp inh 4%.
For CC1=Nc2cc(C(=O)NCCCN(C)C)ccc2Sc2ccc(Cl)cc21 the results were ALOX12 inh -26%.
COc1cccc(CCC2CCCN(C(=O)c3ccoc3C)C2)c1 (stereo not given) was read as ALOX12 inh 66%.
`CCCn1nnnc1NCc1ccc(N(CC)CC)cc1` gave Glioma ERSR ind 0%, ALOX12 inh 10%, VDR inh -17%, G9a inh 16µM* and Sfp inh -1%.
`COc1ccc(-c2cc(-c3cccc(OC)c3OC)cn3cncc23)cc1` gave ALOX12 inh 71µM*.

High-throughput results (PubChem BioAssay)
